# Reference: the supplement of paper PMC13380429
# System: Vero E6 infected with SARS-CoV-2
# Assay: inhibition of SARS-CoV-2 cytopathic effect; higher = more antiviral protection, active = above 15
# Conditions: 8.33 nM; 48 h
row,Structure (SMILES),inhibition of SARS-CoV-2 cytopathic effect
1,CNC1CC(c2ccc(Cl)c(Cl)c2)c2ccccc21 (centres undefined) [indatraline],0.4% (inactive)
2,O=C1c2ccccc2C(Cc2ccncc2)(Cc2ccncc2)c2ccccc21,-1.95% (inactive)
3,N#Cc1c(N)nc(SCc2csc(-c3ccc(Cl)cc3)n2)c(C#N)c1-c1ccc(OCCO)cc1 [capadenoson],-0.34% (inactive)
4,NC(=O)c1ncn([C@@H]2O[C@H](CO)[C@@H](O)[C@H]2O)c1O [mizoribine],-0.82% (inactive)
5,Cc1cnc(-c2cnc(NCCNc3ccc(C#N)cn3)nc2-c2ccc(Cl)cc2Cl)[nH]1,3.19% (inactive)
6,Cc1cccc(C)c1NC(=O)/N=C1\CCCN1C [xilobam],-0.97% (inactive)
7,O=[N+]([O-])c1cccc2cn[nH]c12 [7-nitroindazole],1.76% (inactive)
8,Cc1cc2sc(NC(=O)Cc3ccccc3)nc2cc1Cl,2.12% (inactive)
9,CC(CNC(=O)c1cccnc1)NC(=O)c1cccnc1 (centres undefined) [nicaraven],-0.11% (inactive)
10,Nc1nc(O)c2nc(Br)n([C@@H]3O[C@@H]4COP(=O)(O)O[C@H]4[C@H]3O)c2n1 [8-bromo-cGMP],2.94% (inactive)
11,C[C@H]1[C@H](C)CC[C@]2(C(=O)O)CC[C@]3(C)C(=CC[C@@H]4[C@@]5(C)C[C@@H](O)[C@H](O)[C@@](C)(CO)[C@@H]5CC[C@]43C)[C@H]12 [asiatic-acid],-0.62% (inactive)
12,COc1cc(-n2c(=S)[nH]c3ccccc3c2=O)c(Cl)cc1Cl [mdivi-1],0.3% (inactive)
13,CO/N=C(\C(=O)N[C@@H]1C(=O)N2C(C(=O)OCOC(=O)C(C)(C)C)=C(/C=C\c3scnc3C)CS[C@H]12)c1csc(N)n1 [cefditoren-pivoxil],-0.15% (inactive)
14,Nc1ncnc2c1c(-c1ccc(Cl)cc1)nn2-c1cccc(-c2cnnn2Cc2cccc(-c3ccccc3)c2)c1,-0.01% (inactive)
15,CNc1nc(NCc2ccc(NS(C)(=O)=O)cc2Cl)cc(-c2ccccn2)n1,-3% (inactive)
16,N#C/C(=C\c1ccc(O)c(O)c1)C(=O)OCCc1cccs1,1.78% (inactive)
17,CN1CCN(CC(=O)N2c3ccccc3C(=O)Nc3cccnc32)CC1 [pirenzepine],-0.92% (inactive)
18,Cc1cc(Nc2ncnc3ccc(-c4ccc(CNCCS(C)(=O)=O)o4)cc23)ccc1Oc1ccn2ncnc2c1 [HER2-Inhibitor-1],3.23% (inactive)
19,CC[C@H](C)[C@@H]1NC(=O)[C@H](Cc2ccc(OC)cc2)NC(=O)CCCSC[C@@H](C(=O)N2CCC[C@H]2C(=O)N[C@@H](CC(C)C)C(=O)NCC(N)=O)NC(=O)[C@H](CC(N)=O)NC(=O)[C@H](CCC(N)=O)NC1=O [carbetocin],0.45% (inactive)
20,O=C(c1ccc(F)cc1)C1CCN(CCn2c(=S)[nH]c3ccccc3c2=O)CC1 [altanserin],0.82% (inactive)
21,N=C(N)c1ccc(/N=N/Nc2ccc(C(=N)N)cc2)cc1 [diminazene-aceturate],-1.51% (inactive)
22,O=S(=O)(O)CCS [mesna],4.29% (inactive)
23,CC(=O)c1cnc2ccc(-c3cc(Cl)c(O)c(Cl)c3)nc2c1N[C@H]1CC[C@H](CN(C)C)CC1,0.72% (inactive)
24,NC(=O)[C@@H](CC1CC1)[C@@H](CCC(F)(F)F)C(=O)N[C@H]1N=C(c2ccccc2)c2cccc(F)c2NC1=O,-1.04% (inactive)
25,CC[C@@]1([C@H]2O[C@H]([C@H]3O[C@@](O)(CO)[C@H](C)C[C@@H]3C)C[C@H]2C)CC[C@H]([C@@]2(C)CC[C@]3(C[C@H](O)[C@@H](C)[C@@H]([C@H](C)[C@H](OC)[C@@H](C)C(=O)O)O3)O2)O1,-0.7% (inactive)
26,C[C@H](N)C(=O)N[C@@H](CCC(N)=O)C(=O)O [dipeptamin],1.67% (inactive)
27,CC(=O)Oc1ccccc1C(=O)Oc1cccc(CO[N+](=O)[O-])c1,-0.2% (inactive)
28,C[C@H]1O[C@@H](O[C@H]2[C@@H](O)C[C@H](O[C@H]3[C@@H](O)C[C@H](O[C@H]4CC[C@@]5(C)[C@H](CC[C@@H]6[C@@H]5C[C@@H](O)[C@]5(C)[C@@H](C7=CC(=O)OC7)CC[C@]65O)C4)O[C@@H]3C)O[C@@H]2C)C[C@H](O)[C@@H]1O [digoxin],-0.96% (inactive)
29,O=S(=O)(O)c1ccc(-c2c3nc(c(-c4ccc(S(=O)(=O)O)cc4)c4ccc([nH]4)c(-c4ccc(S(=O)(=O)O)cc4)c4nc(c(-c5ccc(S(=O)(=O)O)cc5)c5ccc2[nH]5)C=C4)C=C3)cc1,-2.68% (inactive)
